Measurements as given in PubChem BioAssay AID1159580 (chemical genetic matrix, 2015).
The campaign covered roughly 5,500 compounds. About 2,000 (36%) were called active. Not shown: some 18% with an inconclusive outcome. Rule as the data show it: active = normalized growth mostly below about 0.91 (no sharp cut-off); inconclusive = no clear call, values can overlap the other calls; inactive = mostly above about 0.92. The list shows a part of the results.

Experiment: chemical genetic growth profiling, strain panel (AID 1159580);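 also: tested at 20 µM; growth read once vehicle control cultures reached saturation at 30 °C; 1 = growth at the plate median or of vehicle wells; lower values mean less growth of the strain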
Settings: S. cerevisiae deletion strains, growth OD
[1] = locus YAL040C, strain CLN3, active compounds read low
[2] = locus YER002W, strain NOP16, active compounds read low
[3] = locus YGR078C, strain PAC10, active compounds read low
[4] = locus YNL175C, strain NOP13, active compounds read low
[5] = locus YNL197C, strain WHI3, active compounds read low
[6] = locus YNL224C, strain SQS1, active compounds read low
[7] = locus YNL322C, strain KRE1, active compounds read low
[8] = locus YOR083W, strain WHI5 (second series), active compounds read low

Measured: normalized growth

O=C1C=CC(=O)C=C1
inactive: [1] 0.986 | [2] 1 | [3] 0.912 | locus YMR263W, strain SAP30, active compounds read low 1 | locus YMR307W, strain GAS1, active compounds read low 1.04 | [4] 1.02 | [5] 1.05 | [6] 1 | [7] 0.99 | [8] 1.01 | locus YPL055C, strain LGE1, active compounds read low 0.979

CC(=O)O[C@H]1CC2(C)[C@@H](C[C@@H](O)[C@H]3[C@@]4(C)CC[C@@H](O)[C@@H](C)[C@@H]4CC[C@@]32C)C1=C(CCC=C(C)C)C(=O)O (stereo partly drawn)
inactive: [1] 1.02 | locus YCL061C, strain MRC1 (second series), active compounds read low 1.01 | locus YDR150W, strain NUM1, active compounds read low 1.02 | locus YDR363W, strain ESC2, active compounds read low 1.02 | [2] 1.04 | [3] 1.03 | [4] 1 | [5] 1 | [6] 0.974 | [7] 1.01 | [8] 0.996 | locus YPL241C, strain CIN2, active compounds read low 1.01
